# According to PubChem BioAssay (NCI):
# About 83,000 compounds went through this panel and 20% of them were active in at least one assay; those are over-represented in the sample as a whole.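 Growth was measured after 48 h exposure to one concentration of compound in 96-well plates. Values under 10 count as active.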 A number with no mark means an inactive call. Calls of active or inactive are those of the source.
# Legend:
# Experiment in all cases: NCI-60 one-dose screen, 48 h (100 = growth as untreated, 0 = no growth, -100 = all killed)
# NCI-H23 lung = conditions: 10 µM unless noted
# NCI-H226 lung = conditions: 10 µM unless noted
# NCI-H322M lung = conditions: 10 µM unless noted
# HOP-62 NSCLC = conditions: 10 µM unless noted
# NCI-H460 lung = conditions: 10 µM unless noted
# HOP-92 NSCLC = conditions: 10 µM unless noted
# NCI-H522 lung = conditions: 10 µM
# 786-0 renal = conditions: 10 µM unless noted
# COLO 205 colon = conditions: 10 µM unless noted
Structure (SMILES),growth (NCI-H23 lung),growth (NCI-H226 lung),growth (NCI-H322M lung),growth (HOP-62 NSCLC),growth (NCI-H460 lung),growth (HOP-92 NSCLC),growth (NCI-H522 lung),growth (786-0 renal),growth (COLO 205 colon)
C[N+]1(C)C2CC[C@@H]1CC(OC(=O)C(O)c1ccccc1)C2 (some centres not stated),95.9%,84.7%,97.8%,117%,119%,91.4%,110%,104%,129%
COc1cc(-c2nc3nc4sc(C)c(C)c4c(=O)n3[nH]2)cc(OC)c1OC,94.1%,112%,93%,74.2%,92.9%,70.8%,61.4%,87.9%,94.2%
NC(=NCCCCCCN=C(N)/N=C(\N)Nc1ccc(Cl)cc1)/N=C(\N)Nc1ccc(Cl)cc1,8.42% (active),-9.31% (active),19.8%,-25.3% (active),-1.1% (active),-3.2% (active),-11.1% (active),14%,-96.4% (active)
COc1ccc(CNC(=O)c2c(C)n([O-])c3ccccc3[n+]2=O)cc1,93.8%,102%,144%,94.3%,112%,82.6%,-15.1% (active),101%,122%
Oc1c(Cl)cc(Cl)c(Cl)c1Cc1c(O)c(Cl)cc(Cl)c1Cl,-0.673% (active),18%,-1.98% (active),21.5%,5.9% (active),-21.7% (active),-3.33% (active),12.2%,70.3%
COc1cc(/C=N/NC(=O)c2ccc(C(F)(F)F)nc2Nc2ccc(Cl)cc2C)ccc1O,47.9%,39.6%,25.5%,9.04% (active),24.5%,40%,44.6%,4.66% (active),51.8%
COC(=O)C1CCN(S(=O)(=O)c2ccc(-c3ccccc3)cc2)CC1,97.7%,93.3%,116%,113%,110%,86.8%,99.8%,113%,108%
O=C1Nc2ccc(Cl)cc2/C1=C/c1cccs1,88.9%,88.7%,90.5%,80.8%,93.4%,93.7%,96.2%,108%,117%
O=C(Nc1ccccc1)P(=O)(O)c1ccccc1,94%,91.2%,119%,94.3%,105%,78.1%,102%,110%,114%
COc1cc2c(cc1OC)C(=O)/C(=C/c1cccc(OCC(=O)c3ccccc3)c1)C2,90.8%,86.1%,75%,105%,90.4%,40.9%,48.3%,91.2%,119%
COC(=O)c1c(NC(=O)CSc2nnnn2-c2ccc(OC)cc2)sc(C)c1C,76.7%,79.4%,100%,99.3%,106%,75.1%,91.1%,107%,105%
C[C@]12CCC(=O)C=C1CCC1C2[C@@H](O)C[C@@]2(C)C1CC[C@]2(O)C(=O)COC(=O)CCC(=O)O (some centres not stated),106%,77.4%,95.4%,112%,102%,60.6%,107%,116%,
COc1ccc2nc(N/N=C(\C)c3ccccn3)cc(C)c2c1,19.8%,-49.5% (active),8.51% (active),2.82% (active),-68% (active),7.16% (active),-20.8% (active),-89.7% (active),-78.2% (active)
O=C(NCCCl)NCCN1c2nc3ccccc3cc2Sc2cc3ccccc3nc21,39.1%,63.5%,107%,51.7%,26%,-5.57% (active),55.4%,57.9%,
O=C(COc1cccc(/C=C2\Oc3ccc4ccccc4c3C2=O)c1)c1ccc(Cl)cc1,28.3%,91.9%,108%,101%,114%,81.9%,38%,105%,
COc1ccc2c(c1)[n+](=O)c(/C=C/C(=O)c1cc(OC)c(OC)c(OC)c1)c(C)n2[O-],80%,84.5%,110%,94.3%,81.8%,-22.4% (active),-60.1% (active),67.2%,32%
COc1ccc(/C=C/C(=O)c2cccc(NS(C)(=O)=O)c2)cc1,69.6%,85.7%,92.2%,90.2%,96.4%,60.5%,66.5%,75.7%,102%
O=C(COc1cccc(/C=C2\Cc3ccccc3C2=O)c1)c1ccc(Cl)cc1,96.1%,105%,131%,98%,117%,86.6%,81.1%,97.8%,142%
COc1ccc(C(=O)COc2cccc(/C=C3\COc4ccc5ccccc5c4C3=O)c2)cc1,59.5%,72.7%,147%,96.5%,62%,33.8%,44.1%,83%,123%
CCOC(=O)c1sc(NC(=O)COc2ccc(/C=C3\CCc4cc(OC)ccc4C3=O)cc2)nc1C,96.6%,92.2%,96.5%,103%,111%,106%,-2.75% (active),90.7%,137%
OCCN1CCN(CCCN2c3ccccc3Sc3ccc(C(F)(F)F)cc32)CC1,65.5%,82.7%,65%,45.9%,6.79% (active),6.66% (active),19.5%,38.7%,
O=C(c1ccccc1)c1ccc(Oc2ccc([N+](=O)[O-])cc2[N+](=O)[O-])cc1,86.2%,48.4%,109%,99.1%,103%,52.9%,-26.6% (active),71.9%,
Cc1ccc(-c2cc(-c3ccccc3)n(-c3ccccc3)n2)cc1,95.9%,97.9%,97.3%,-2.85% (active),104%,108%,79%,92.9%,112%
C[C@H]1O[C@@H](O[C@H]2[C@@H](O)C[C@H](O[C@H]3[C@@H](O)C[C@H](O[C@H]4CC[C@]5(C)C6CC[C@]7(C)[C@@H](C8=CC(=O)OC8)CC[C@]7(O)C6CC[C@@H]5C4)O[C@@H]3C)O[C@@H]2C)C[C@H](O)[C@@H]1O (some centres not stated),-47.5% (active),-100% (active),-84.9% (active),-100% (active),-97.3% (active),-29.3% (active),-65% (active),-93.4% (active),-92.6% (active)
O=C(N/N=C/c1ccc(Cl)cc1Cl)c1ccccc1Nc1cccc(C(F)(F)F)c1,70.5%,50%,86.2%,57.9%,104%,-0.368% (active),67%,74.9%,
O=C(c1ccc(N2CCOCC2)cc1[N+](=O)[O-])N1CCOCC1,97.2%,97.9%,111%,94.8%,116%,94.3%,94%,102%,87.1%
CCOC(=O)c1sc(NC(=O)COc2cccc(/C=C3\CCc4cc(OC)ccc4C3=O)c2)nc1C,89.5%,85.2%,99.8%,96.5%,80.8%,72.5%,43.9%,88.1%,135%
